Source: PubChem BioAssay
RORgamma inh: ROR gamma (mouse) transcription inhibition | Drosophila S2 Gal4-RORgamma UAS-luciferase reporter, 20 h | Potency, µM (series often up to 53.6 µM), most hits filed as inhibitors | actives 5.4% (n = 310,000) | AID 2551; further: nearly all actives have a fitted effect of over 60% in size
Target sequence (P51450 whole entry, looked up, the tested form may be a part): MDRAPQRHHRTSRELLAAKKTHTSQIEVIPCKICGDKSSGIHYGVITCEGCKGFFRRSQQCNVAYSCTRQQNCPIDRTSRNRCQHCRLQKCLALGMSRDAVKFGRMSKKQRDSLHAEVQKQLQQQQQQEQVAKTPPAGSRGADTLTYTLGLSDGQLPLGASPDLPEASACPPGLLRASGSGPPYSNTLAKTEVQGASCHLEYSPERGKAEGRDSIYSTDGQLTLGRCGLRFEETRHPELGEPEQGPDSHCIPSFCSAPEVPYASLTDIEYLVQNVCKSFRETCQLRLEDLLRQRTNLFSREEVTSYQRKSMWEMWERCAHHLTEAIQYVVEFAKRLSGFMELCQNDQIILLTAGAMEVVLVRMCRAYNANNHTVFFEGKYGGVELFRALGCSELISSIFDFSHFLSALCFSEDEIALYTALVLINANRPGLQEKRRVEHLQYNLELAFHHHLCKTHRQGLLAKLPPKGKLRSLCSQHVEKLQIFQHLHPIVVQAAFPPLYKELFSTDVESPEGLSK
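Drosophila S2 cells stably expressing Gal4-DBD/mouse RORγ fusion under metallothionein promoter plus UAS-luciferase; compound 1 h, then 700 uM CuSO4 induction for 20 h at ambient temperature; inhibition read as reduced luminescence.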
VP16 counter: inhibits Gal4-VP16 luciferase reporter, ROR gamma counter-screen | Drosophila S2 Gal4-VP16 UAS-luciferase, luminescence, 20 h | actives 3.5% (n = 310,000) | Potency, µM (top dose mostly 53.6 µM), hits mostly inhibitors;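 further: Gal4-VP16 expression switched on by copper sulfate through the metallothionein promoter; nearly all actives have a fitted effect of over 50% in size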
IL-1B inflam inh: inflammasome signaling inhibition, IL-1 beta readout; THP-1 LPS/ATP IL-1B secretion, AlphaLISA, 16 h; hits give low values; activity change, % at 57.5 µM; actives 4.7% (n = 360,000); AID 743279; in the data active means activity change below about -50%; inconclusive means mostly about -30% to -49%
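THP-1 cells pretreated 1 hr with compounds (up to 57.5 uM final), then stimulated with LPS (250 ng/mL final) plus ATP (1.25 mM final); secreted IL-1B measured by AlphaLISA after 16 hr, decreased signal indicating inhibition.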
TDP1 cell CPT: DT40-hTDP1 cell growth loss with CPT; actives 12% (n = 420,000); chicken DT40 Tdp1-/-;hTDP1 cells + 20 nM CPT, ATP luminescence, 48 h; Potency, µM (top dose mostly 46.2 µM), hits mostly inhibitors; further: nearly all actives have a fitted effect of over 55% in size
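Chicken DT40 Tdp1-/- cells stably complemented with human TDP1 were seeded at 400 cells/well in medium containing 20 nM camptothecin, exposed to pin-transferred compounds, and grown at 37 °C for at least 48 hr. Viability was read as ATP luminescence.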
DT40 TDP1 no CPT: qHTS for Inhibitors of human tyrosyl-DNA phosphodiesterase 1 (TDP1): qHTS in cells in absence of CPT | Potency, µM (titrated, usually from 46.2 µM), most hits filed as inhibitors | actives 15% (n = 420,000) | AID 686978, 2013 | DT40 Tdp1-/- hTDP1 cells, no CPT, ATP luminescence, 48 h; further: nearly all actives have a fitted effect of over 55% in size
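Readout: luminescence from CellTiter-Glo after 30 min in the dark at RT. Cells: DT40 Tdp1-/- with stable hTDP1, 400/well. Exposure: compounds alone, ≥48 hr, 37 °C.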
LDHA block: blocks human lactate dehydrogenase A; purified LDHA, NADH/diaphorase-resazurin fluorescence; hits give low values; activity change, % (values are at about 110 or 230 µM); actives 0.15% (n = 480,000); in the data active means activity change below about -30%; inconclusive means mostly about -25% to -30%
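Enzyme activity of human lactate dehydrogenase 5 (2 nM; 0.06 mM NADH, 0.2 mM pyruvate, 5 min, RT) is measured via a resazurin/diaphorase fluorescence readout of residual NADH.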
Of the large screens only hits and unclear results are named; the others gave an inactive call. Only some compounds are listed: those with a hit (about 18% of all), similar ones and a draw of the others. Unless noted, the call rests on the fitted dose curve; in most records, active means well fitted curve in the direction sought with a large enough effect; inconclusive means small, poorly fitted or top-dose-only effect, or another doubt; inactive means no such curve, though single readings can be large; an effect the other way counts as inactive or inconclusive.

Cc1cc(F)ccc1NC(=O)CCc1c[nH]c2ccccc12	none (no result: RORgamma inh, VP16 counter, IL-1B inflam inh, TDP1 cell CPT, DT40 TDP1 no CPT)
COc1ccc(N2CCN(C(=O)[C@H](C)NC(=O)c3ccccc3Cl)CC2)cc1	none
COc1ccc(NC(=O)COc2cccc3c2CCN(Cc2cccnc2)C3=O)cc1	TDP1 cell CPT inconclusive, DT40 TDP1 no CPT inconclusive
Cc1ccc(C(c2nnnn2CS(=O)(=O)c2ccc(C)cc2)N2CCCC2)cc1 (stereo unspecified)	none
Cc1c(C(=O)OCc2ccccc2C#N)oc2ccccc12	none (no result: RORgamma inh, VP16 counter, IL-1B inflam inh, TDP1 cell CPT, DT40 TDP1 no CPT)
COCCNC(=O)C1CCCN(C(=O)c2ccnc(Cl)c2)CC1 (stereo unspecified)	IL-1B inflam inh -62 (no result: RORgamma inh, VP16 counter)
CC(Sc1ccc2ccccc2n1)C(=O)Nc1ccc(C(N)=O)cc1 (stereo unspecified)	none (no result: RORgamma inh, VP16 counter, IL-1B inflam inh, TDP1 cell CPT, DT40 TDP1 no CPT)
CCc1nn(C(C)C(=O)NCCN2CCN(c3cccc(C)c3C)CC2)c(=O)c2cc3occc3n12 (stereo unspecified)	IL-1B inflam inh inconclusive, TDP1 cell CPT inconclusive, DT40 TDP1 no CPT 16.4µM
O=C1N(C2CCCC2)C[C@@H]2C[C@@H](c3cn[nH]c3-c3ccc(Cl)cc3)N3CCC[C@@]123	IL-1B inflam inh -64.3, TDP1 cell CPT inconclusive, DT40 TDP1 no CPT inconclusive
COc1ccc(C2C(C(=O)Nc3ccc(C)cn3)=C(C)NC3=C2C(=O)CCC3)c(OC)c1 (stereo unspecified)	none (no result: RORgamma inh, VP16 counter, IL-1B inflam inh, TDP1 cell CPT, DT40 TDP1 no CPT)
COc1ccc(N2CCN(C(C)C(=O)N3CCCC3)CC2)cc1 (stereo unspecified)	LDHA block -38.0
CCN(CC)C(=O)c1cccnc1-c1nc2ccccc2s1	none (no result: RORgamma inh, VP16 counter, IL-1B inflam inh, TDP1 cell CPT, DT40 TDP1 no CPT)
COc1cccc(CNC(=O)CN2C(=O)N(c3ccc(C)cc3C)S(=O)(=O)c3ccccc32)c1OC	TDP1 cell CPT inconclusive, DT40 TDP1 no CPT 20.6µM (no result: RORgamma inh, VP16 counter, IL-1B inflam inh)
O=C(NCC(c1ccco1)N1CCCCC1)c1cc(=O)c2ccccc2o1 (stereo unspecified)	none (no result: RORgamma inh, VP16 counter, IL-1B inflam inh, TDP1 cell CPT, DT40 TDP1 no CPT)
Cc1ccc(C(=O)CC(c2ccc(Cl)cc2)S(=O)(=O)c2ccc(C)cc2)cc1 (stereo unspecified)	none (no result: RORgamma inh, VP16 counter, IL-1B inflam inh, TDP1 cell CPT, DT40 TDP1 no CPT)
COc1ccc(-c2sc3ccc(N4CCOCC4)cc3c2C#CCCO)cc1	TDP1 cell CPT 6.51µM, DT40 TDP1 no CPT 4.61µM (no result: RORgamma inh, VP16 counter)
CCOc1cc2[nH]c(=S)n(CCCN3CCOCC3)c(=O)c2cc1OCC	TDP1 cell CPT inconclusive, DT40 TDP1 no CPT inconclusive
COCCn1c(C23CC4CC(CC(C4)C2)C3)n[nH]c1=S	RORgamma inh 4µM, VP16 counter 1.1µM, TDP1 cell CPT inconclusive, DT40 TDP1 no CPT inconclusive
CCCc1ccc(C2Sc3ccccc3NC3=C2C(=O)c2ccccc23)cc1 (stereo unspecified)	TDP1 cell CPT inconclusive, DT40 TDP1 no CPT 15µM (no result: RORgamma inh, VP16 counter, IL-1B inflam inh)
O=C(CCCC(=O)OCC(=O)c1ccc(Br)cc1)OCC(=O)c1ccc(Br)cc1	none (no result: RORgamma inh, VP16 counter, IL-1B inflam inh, TDP1 cell CPT, DT40 TDP1 no CPT)
CCN1C(=O)[C@H]2[C@@H](c3ccc(OC)cc3)N[C@]3(CCCN(Cc4ccc(Br)cc4)C3=O)[C@H]2C1=O	DT40 TDP1 no CPT 26µM (no result: RORgamma inh, VP16 counter)
CC(C)N(C(=O)CSc1nnc(-c2cc3ccccc3cc2O)n1Cc1ccco1)C(C)C	TDP1 cell CPT 13µM, DT40 TDP1 no CPT 21µM (no result: VP16 counter)
Cc1ccccc1C(=O)NCCC(=O)NCc1coc(-c2cccs2)n1	none (no result: RORgamma inh, VP16 counter, IL-1B inflam inh, TDP1 cell CPT, DT40 TDP1 no CPT)
Clc1cccc(CN2CCc3c([nH]c4ccccc34)C2)c1Cl	IL-1B inflam inh -62, TDP1 cell CPT inconclusive, DT40 TDP1 no CPT 23µM
CCC(C)NCCOCCOc1ccc(C)cc1OC (stereo unspecified)	DT40 TDP1 no CPT inconclusive
Cc1ccc(-c2nc(SCC(=O)Nc3cc(C)on3)c3c(=O)n(C)c(=O)n(C)c3n2)cc1	TDP1 cell CPT 12µM, DT40 TDP1 no CPT 15µM
CN(c1ccc(OCC(=O)Nc2ccccc2C(=O)O)cc1)S(=O)(=O)c1ccc(Cl)cc1	none (no result: RORgamma inh, VP16 counter)
COc1ccccc1NS(=O)(=O)c1ccc(C(=O)NCc2ccncc2)cc1	none (no result: RORgamma inh, VP16 counter)
